Rab9 prom act – qHTS Assay for Rab9 Promoter Activators. AID 485297, 2010. Huh7 Rab9 promoter-luciferase reporter, luminescence, 24 h. hit rate 2.8% among 320,000. Potency, µM (highest dose often 9.22 µM), usual class: activators; also: nearly all actives have a fitted effect of over 60% in size
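Luciferase signal after 10 min detection reagent at ambient indicates Rab9 promoter upregulation; stably transfected Huh7 cells were treated 24 h with compound in DMSO at 37 °C, 5% CO2.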
SMN2 splice up – qHTS Assay for Enhancers of SMN2 Splice Variant Expression | HEK293 SMN2-luciferase splicing reporter, luminescence, 30-36 h | Potency, µM (highest dose often 46.1 µM), hits mostly activators | hit rate 2.8% among 210,000; also: nearly all actives have a fitted effect of over 55% in size
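HEK293 cells carry an SMN2 […]–luciferase reporter in which exon 7 inclusion puts luciferase in frame. Cells were plated 10-12 h before compound addition, then incubated 30-36 h at 37C. ONE-Glo luminescence was read; sodium butyrate at 4.5 mM final served as control.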
ELG1 repair inh – qHTS screen for small molecules that inhibit ELG1-dependent DNA repair in human embryonic kidney (HEK293T) cells expressing luciferase-tagged ELG1; Potency, µM (series often up to 46.1 µM), hits mostly inhibitors; HEK293T ELG1-luciferase reporter, luminescence, 16 h; DNA damage induced by 5-fluorouridine; hit rate 2.3% among 330,000; also: nearly all actives have a fitted effect of over 55% in size
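5-Fluorouridine DNA damage + compound/DMSO, 2,000 cells/well, 16 h, 37 °C/5% CO2. ONE-Glo, 30 min RT, luminescence. Readout = decrease in reporter signal.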
NPC1 promoter act – qHTS Assay for NPC1 Promoter Activators; AID 485313, 2010; hit rate 2.4% among 320,000; Huh7 NPC1 promoter luciferase reporter, 24 h; Potency, µM (top dose mostly 9.22 µM), hits mostly activators; also: nearly all actives have a fitted effect of over 60% in size
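In 1536-well qHTS, Huh7 cells harboring an NPC1 promoter–luciferase construct received compound for 24 h; activation was quantified by luminescence following luciferase reagent addition.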
ELG1 genotox – qHTS screen for small molecules that induce genotoxicity in human embryonic kidney (HEK293T) cells expressing luciferase-tagged ELG1; HEK293T ELG1-luciferase reporter, luminescence, 16 h; hit rate 1.3% among 330,000; AID 504466, 2011; Potency, µM (titrated, usually from 46 µM), hits mostly activators; also: nearly all actives have a fitted effect of over 60% in size
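Screening used a luciferase reporter fused to human ELG1 in HEK293T cells. Luminescence was read on a CCD plate imager after 16 hr exposure and 30 min ONE-Glo incubation.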
FLuc counter – qHTS profiling assay for firefly luciferase inhibitor/activator using purifed enzyme and Km concentrations of substrates (counterscreen for miR-21 project) | AID 588342, 2011 | hit rate 6.9% among 360,000 | Luciferin 4-monooxygenase (Photinus pyralis), P08659 | purified FLuc, Km substrates, luminescence inhibition | Potency, µM (doses to about 57.5 µM), most hits filed as inhibitors; also: nearly all actives have a fitted effect of over 55% in size
Target sequence (P08659 whole entry, looked up): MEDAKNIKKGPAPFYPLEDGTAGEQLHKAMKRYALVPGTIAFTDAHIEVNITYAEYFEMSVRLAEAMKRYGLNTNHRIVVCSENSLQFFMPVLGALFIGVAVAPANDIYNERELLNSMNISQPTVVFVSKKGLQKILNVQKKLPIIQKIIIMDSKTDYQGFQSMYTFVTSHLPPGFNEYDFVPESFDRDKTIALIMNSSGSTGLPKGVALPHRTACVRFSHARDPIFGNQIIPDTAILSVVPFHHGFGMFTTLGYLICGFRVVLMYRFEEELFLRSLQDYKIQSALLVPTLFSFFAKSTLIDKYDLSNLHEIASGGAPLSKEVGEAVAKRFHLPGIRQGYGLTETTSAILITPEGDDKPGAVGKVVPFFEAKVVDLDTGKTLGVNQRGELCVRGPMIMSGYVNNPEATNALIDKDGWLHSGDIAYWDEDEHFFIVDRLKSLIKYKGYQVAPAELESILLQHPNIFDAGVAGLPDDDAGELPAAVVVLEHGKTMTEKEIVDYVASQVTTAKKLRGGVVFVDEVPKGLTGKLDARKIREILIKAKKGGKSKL
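Biochemical qHTS of compounds, final roughly 60 µM downward over six points, against 10 nM purified firefly luciferase using Km concentrations of substrates (10 uM D-luciferin, 10 uM ATP) in Tris acetate pH 7.5 buffer; luminescence output.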
A number is an active result; i = inactive; ? = inconclusive; nt = no result given; ! = a repeat was not active; [ ] = remark or other dose. An excerpt weighted towards active compounds, which were near 9.2% of everything screened. Calls follow the shape of the dose curve; as a rule, active = well fitted curve in the direction sought with a large enough effect; inconclusive = small, poorly fitted or top-dose-only effect, or another doubt; inactive = no such curve, though single readings can be large; an effect the other way counts as inactive or inconclusive.

SMILES	Rab9 prom act	SMN2 splice up	ELG1 repair inh	NPC1 promoter act	ELG1 genotox	FLuc counter
Cc1ccc2cc3cc(C(=O)N4CCN(c5ccccc5)CC4)oc3nc2c1	nt	nt	nt	nt	nt	i
O=C1CCCC/C1=N\Nc1ccc(C2CCCCC2)cc1	?	nt	?	i	4.61µM	1.69µM
N#C/C(=C\c1ccc(Cl)cc1)c1nc(-c2ccco2)cs1	i	i	?	i	i	?
O=C(Nc1ccc2nc(-c3ccco3)c(-c3ccco3)nc2c1)NC1CC1	i	i	?	i	i	6µM
CCc1ccc2nc(NC(=O)c3cc(C)on3)sc2c1	?	?	?	i	i	6µM
Oc1ccc(N=Nc2n[nH]c(-c3ccc(Br)cc3)n2)cc1	i	16µM	?	i	i	7.6µM
Cc1ccc(OCCSc2ncnc3nc[nH]c23)cc1	2.5µM	i	?	?	9.2µM	13µM
O=C(c1ccc(NS(=O)(=O)c2ccc3c(c2)OCCO3)cc1)N1CCCCC1	i	nt	23µM	i	i	i
COc1ccccc1CNC(=O)c1cnc2c(-c3ccccc3)c(C)nn2c1C	nt	nt	nt	nt	nt	i
Cc1ccc(Cl)c(N/C=C/C(=O)c2ccccc2)c1	?	nt	?	?	9.2µM	1.1µM
CCCCc1c(O)nc(SC2CC(=O)N(c3ccc(C(=O)OCC)cc3)C2=O)[nH]c1=O (centres undefined)	i	nt	i	i	i	21µM
COc1ccc(C(CNC(=O)c2cc(S(=O)(=O)N3CCCC3)ccc2Cl)N2CCCC2)cc1 (centres undefined)	i	nt	i	i	i	i
CCNC(=O)COc1ccc(OCc2ccccc2)cc1	i	i	?	i	i	?
CNS(=O)(=O)c1ccc(NC(=O)c2ccccn2)cc1	2.8µM	20µM	?	?	?	15µM
CCC(C)n1c(SCC(=O)NC2CCCC2)nc2ccccc2c1=O (centres undefined)	i	nt	i	i	i	i
NS(=O)(=O)c1ccc(CCNC(=O)c2ccc(NS(=O)(=O)c3ccc4[nH]c(=O)[nH]c4c3)cc2)cc1	i	nt	i	i	i	i
O=C(c1cc2ccccc2oc1=O)N(Cc1cccc(Cl)c1)C1CCS(=O)(=O)C1 (centres undefined)	nt	i	nt	nt	nt	i
CCN(CC)c1ccc(NC2CC(=O)N(CCc3ccc(OC)cc3)C2=O)cc1 (centres undefined)	i	nt	i	i	i	i
Cc1cc(/C(N)=N/OC(=O)c2cccc(Cl)c2)no1	i	nt	?	i	?	6.75µM
Cc1cc(C)nc(N2C(=O)CC(C(C)c3ccccc3)C2=O)n1 (centres undefined)	i	i	i	i	i	i
COc1cc(C(=O)Nc2ccc3c(c2)ncn3C(C)(C)C)cc(OC)c1OC	i	nt	?	i	i	?
O=C(NCC1CCCO1)C1CCN(C2CCN(C3CCCCCC3)CC2)CC1 (centres undefined)	i	nt	i	i	i	i
CCOC(=O)CC(NC(=O)CCS(=O)(=O)c1ccc2c(c1)n(C)c(=O)c(=O)n2C)c1ccc(C)cc1 (centres undefined)	i	nt	i	i	i	i
COc1ccc(-c2sc3cc4c(cc3c2C#CCO)OCO4)cc1	i	nt	i	i	i	?
Cc1nc2ccccc2c2oc(C(=O)Nc3ccc4c(c3)OCCO4)cc12	i	i	21µM	i	i	15µM
SMILES	Rab9 prom act	SMN2 splice up	ELG1 repair inh	NPC1 promoter act	ELG1 genotox	FLuc counter
Cc1ccnc(SCc2cc(=O)c(OC(=O)c3ccc(Cl)c([N+](=O)[O-])c3)co2)n1	i	i	21µM	i	i	i
COC(=O)c1ccc(C(=O)OC)c(NC2=NS(=O)(=O)c3ccccc32)c1	i	i	i	i	i	i
COC(=O)c1ccc2nc(-c3ccc4c(c3)OCO4)cn2c1	0.1µM	nt	?	0.22µM	?	0.3µM
CC1(c2nnc(Cc3ccccc3)o2)CC(c2ccc([N+](=O)[O-])cc2)=NO1 (centres undefined)	i	nt	i	i	i	i
Cc1c(Cl)cccc1NC(=O)Cn1cc(C(F)(F)F)cc(Cl)c1=O	i	i	i	i	?	i
Cc1nc(SCC(=O)Nc2ccc(S(=O)(=O)N3CCOCC3)cc2)c2c(C)c(C)sc2n1	nt	nt	16µM	nt	i	nt
CC1CN(S(=O)(=O)c2cccc(C(=O)Nc3ccc4c(c3)CCC4)c2)CC(C)O1 (centres undefined)	i	nt	?	i	i	i
